Compounds with a hit are over-represented: about 19% of the library has one in this group of screens.
IL-1B inflam inh: inflammasome signaling inhibition, IL-1 beta readout; actives 4.7% (n = 360,000); AID 743279; THP-1 LPS/ATP IL-1B secretion, AlphaLISA, 16 h; hits give low values; activity change, % at 57.5 µM; in the data active = activity change below about -50%; inconclusive = mostly about -30% to -49%
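THP-1 cells pretreated 1 hr with compounds (up to 57.5 uM final), then stimulated with LPS (250 ng/mL final) plus ATP (1.25 mM final); secreted IL-1B measured by AlphaLISA after 16 hr, decreased signal indicating inhibition.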
DT40 TDP1 CPT: DT40-hTDP1 cell growth loss with CPT | actives 12% (n = 420,000) | chicken DT40 Tdp1-/-;hTDP1 cells + 20 nM CPT, ATP luminescence, 48 h | Potency, µM (highest dose often 46.2 µM), for the others: at the top dose activity change, negative = growth inhibition, most hits filed as inhibitors | AID 686979; also: potency is read from the fitted curve at half-maximal effect; nearly all actives have a fitted effect of over 55% in size
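Chicken DT40 Tdp1-/- cells complemented with human TDP1, 400 cells/well, exposed to compounds plus 20 nM camptothecin for at least 48 h at 37 C; viability read as ATP content by CellTiter-Glo luminescence.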
DT40 TDP1 no CPT: qHTS for Inhibitors of human tyrosyl-DNA phosphodiesterase 1 (TDP1): qHTS in cells in absence of CPT | DT40 Tdp1-/- hTDP1 cells, no CPT, ATP luminescence, 48 h | Potency, µM (highest dose often 46.2 µM), for the others: at the top dose activity change, negative = growth inhibition, most hits filed as inhibitors | actives 15% (n = 420,000) | AID 686978, 2013; also: potency is read from the fitted curve at half-maximal effect; nearly all actives have a fitted effect of over 55% in size
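Growth kinetics read by CellTiter-Glo luminescence after ≥48 hr at 37 °C. Cells: DT40 Tdp1-/- stably carrying human TDP1, 400 per well, compound exposure in the absence of CPT (DMSO vehicle).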
HT1080 IDH1KD tx: HT-1080 IDH1 knockdown cell toxicity (counter line); HT-1080 IDH1 knockdown viability, ATP luminescence, 48 h; actives 2% (n = 360,000); Potency, µM (series often up to 46.1 µM), without a hit: at the top dose activity, negative = toxicity, usual class: cytotoxic;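 also: potency is read from the fitted curve at half-maximal effect; 0% = DMSO wells and -100% = cell-free medium wells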
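Luminescent ATP read-out (CellTiter-Glo, 10 min at room temperature) after 48 h compound exposure at 37 °C gave viability of IDH1-knockdown HT-1080 cells. Activity was normalised to DMSO and cell-free wells, then fitted as concentration-response curves.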
HT1080-NT tox: kills 2HG-producing HT-1080-NT fibrosarcoma cells; AID 686970; actives 1.6% (n = 360,000); HT-1080-NT fibrosarcoma viability, CellTiter-Glo ATP luminescence, 48 h; Potency, µM (titrated, usually from 46.1 µM), for inactives: top-dose activity, negative = less viability, usual class: cytotoxic;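 also: NT is the 2HG producing partner of a matched IDH1 knockdown line; potency is read from the fitted curve at half-maximal effect; 0% = DMSO-treated cells and -100% = media-only wells without cells; nearly all actives have a fitted effect of over 55% in size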
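HT-1080-NT fibrosarcoma cells (2HG-overproducing), 750 cells/well in RPMI with 5% FBS, dosed after 2 h and incubated 48 h at 37C. CellTiter-Glo luminescence normalized to DMSO and no-cell wells; concentration-response curves fitted and classed.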
uPA generation: inhibitors of cell surface uPA generation | cell surface uPA generation assay, qHTS | Potency, µM (top dose mostly 38.3 µM), for inactives: top-dose activity change, negative = inhibition, usual class: inhibitors | actives 0.31% (n = 330,000) | AID 540303; active = well fitted inhibition curve with a large enough effect; inconclusive = small, poorly fitted or top-dose-only effect; inactive = no such curve, though single readings can be large or run the other way; tested in mouse RAW 264.7 cells; also: potency is read from the fitted curve at half-maximal effect; nearly all actives have a fitted effect of over 55% in size
Starred values were filed as active, the others as inactive; u = inconclusive; x = no result shown. Unless noted, calls follow the shape of the dose curve; as a rule, active = well fitted curve in the direction sought with a large enough effect; inconclusive = small, poorly fitted or top-dose-only effect, or another doubt; inactive = no such curve, though single readings can be large; an effect the other way counts as inactive or inconclusive. Unless noted, % is scaled to controls: 0 for no effect and ±100 for the full control effect.

SMILES | IL-1B inflam inh | DT40 TDP1 CPT | DT40 TDP1 no CPT | HT1080 IDH1KD tx | HT1080-NT tox | uPA generation
COc1ccc(OC)c(CCNC(=O)CS(=O)(=O)Cc2nc(-c3ccc(C)cc3)oc2C)c1 | -10.1 | u | u | 3.7% | 1.7% | 0.5%
O=C(NCc1ccccc1)C(c1ccncc1)N(C(=O)c1ccccn1)c1ccccc1 (stereo not drawn) | -6.5 | -5.0% | 0.7% | 7.7% | 7.9% | -3.5%
O=C1OCC2=C1C(c1ccccc1)CC(=O)N2c1ccccc1 (stereo not drawn) | -11.3 | 1.2% | 3.8% | 9.7% | 16.5% | -0.3%
COc1ccc(C(=O)Nc2nc(CC(=O)NCCc3ccccc3)cs2)cc1 | -52.3* | u | u | 0.3% | 0.6% | -3.8%
Cc1cc(N2CCC(C)CC2)nc2ccc(NC(=O)CCC(=O)N3CCN(c4ccccc4F)CC3)cc12 | x | 18.4µM* | 14.6µM* | x | x | x
CC(NC(=O)c1ccc(F)cc1)c1ccccc1 (stereo not drawn) | 4.9 | -0.8% | -0.4% | 6.6% | 9.8% | -0.3%
COc1ccc(-c2cc(C)no2)cc1S(=O)(=O)N1CCCCC1 | 11.1 | u | -22.1% | -5.0% | -5.6% | -9.4%
Cc1cc(C)cc(NC(=O)CSc2nc3[nH]ncc3c(=O)[nH]2)c1 | 0.8 | u | u | u | u | 1.9%
CCCOc1ccc(-c2nonc2NC(=O)c2oc3ccc(C)cc3c2C)cc1OCCC | x | 9.2µM* | u | x | x | x
Cc1ccc(-c2csc3ncn(-n4c(C)ccc4C)c(=O)c23)o1 | -0.9 | 23.1µM* | 18.4µM* | -0.2% | 0.0% | 7.9%
Cc1nc2scc(C)n2c(=O)c1S(=O)(=O)Nc1ccc(N2CCN(S(C)(=O)=O)CC2)cc1 | 50.3 | 23.1µM* | 18.4µM* | -15.3% | -29.0% | -12.7%
CC1CN=C(NS(=O)(=O)c2ccccc2)N1 (stereo not drawn) | -13.8 | 8.9% | -2.5% | -4.1% | -2.2% | x
CC(=O)c1ccc(NC(=O)CSc2nc(C3CCCC3)nc3c2c(=O)n(C)c(=O)n3C)cc1 | x | 5.17µM* | 5.17µM* | x | x | x
CC(NC(=O)C1CCC1)c1ccc(Cl)cc1 (stereo not drawn) | 20.8 | 7.2% | -3.1% | 15.5% | 13.4% | 3.3%
CCOC(=O)C1CCCCN1S(=O)(=O)c1csc(C(N)=O)c1 (stereo not drawn) | x | -7.0% | -5.8% | x | x | x
CC[C@H](C)C(N)c1cn([C@@H](CC(N)=O)C(=O)N2CCNCC2)nn1 (stereo partly drawn) | 18.3 | 0.5% | 8.8% | 11.4% | 24.1% | 2.1%
CCc1ccc2[nH]c(=O)c(CN(Cc3ccccc3)Cc3nnnn3Cc3ccco3)cc2c1 | -54.1* | u | 16.4µM* | u | -22.6% | -6.8%
COc1ccc(S(=O)(=O)N(C)C[C@H]2Oc3c(NC(=O)CCC(F)(F)F)cccc3C(=O)N([C@H](C)CO)C[C@@H]2C)cc1 | -7.2 | -7.1% | -1.4% | 3.2% | 0.0% | 7.5%
Cc1ccc(OCC(=O)N/N=C\c2c(C)[nH]n(-c3ccccc3)c2=O)c([N+](=O)[O-])c1 | 127.0 | 3.66µM* | 4.11µM* | -23.0% | -15.9% | -5.6%
CCCc1nc(N2CCN(S(=O)(=O)c3ccc(Cl)cc3)CC2)c2c(C)c(C)sc2n1 | 37.6 | u | u | 4.6% | 3.6% | 6.1%
C=C1CCN(C(CC(C)C)C(=O)OC)S(=O)(=O)c2ccccc21 (stereo not drawn) | -4.9 | u | u | -3.1% | -2.5% | -15.1%
CCCCN(CCCC)C(=S)N/N=C/c1c(C)[nH]n(-c2ccccc2)c1=O | 91.9 | 2.06µM* | 2.59µM* | 6.51µM* | u | 1.9%
Cc1ccc(-c2cc(C(=O)NCc3ccccc3Cl)c3ccccc3n2)cc1C | x | 14.6µM* | u | x | x | x
COc1ccc(OC)c(C2CC(=O)c3c([nH]c(C(=O)OC(C)C)c3C)C2)c1 (stereo not drawn) | 10.3 | 0.82µM* | 0.82µM* | 3.26µM* | 5.8µM* | u
COc1ccc(S(=O)(=O)N2CCCCC2c2cc(C(=O)NCc3ccccc3)no2)cc1 (stereo not drawn) | u | 25.9µM* | u | -1.1% | -10.7% | x
SMILES | IL-1B inflam inh | DT40 TDP1 CPT | DT40 TDP1 no CPT | HT1080 IDH1KD tx | HT1080-NT tox | uPA generation
Cc1nn(-c2ccccc2)c(C)c1NC(=O)COC(=O)CCc1ccccc1 | 19.5 | 17.5% | 5.4% | 10.3% | 26.8% | 2.0%
COc1ccc(/C=C/C(=O)NC2CCN(Cc3ccccc3)CC2)cc1OC | -8.2 | -7.6% | -5.2% | -16.7% | -1.3% | -0.4%
O=C(CCNC(=O)C1CCN(S(=O)(=O)c2ccc(F)cc2)CC1)NC1CC1 | 5.0 | -0.4% | 26.3% | -1.0% | -1.0% | -0.4%
Clc1ccc(-c2nnc(SCc3nc4ccccc4[nH]3)o2)c(Cl)c1 | -1.2 | u | 9.2µM* | -12.9% | -9.2% | -3.5%
O=C(Nc1ccc2c(c1)OCO2)c1cccc(F)c1 | -23.2 | -8.9% | -14.5% | 1.8% | 6.4% | -2.4%
COC(=O)/C=C1\S/C(=N\N=C\CC(=O)OC)NC1=O | 4.3 | 3.66µM* | 5.17µM* | -1.8% | -1.2% | 0.8%
COc1cc2c(cc1[N+](=O)[O-])-c1ccccc1C2 | -12.4 | -15.1% | -12.8% | 5.0% | 6.3% | -7.9%
O=C(N/N=C/c1ccccc1)c1c(O)c2ccccc2[nH]c1=O | 12.6 | 9.2µM* | 11.6µM* | -24.2% | -7.2% | 5.0%
CSCCC1NC(=O)N(CC(=O)N2CCc3ccccc3C2)C1=O (stereo not drawn) | 25.9 | -8.6% | 13.2% | 1.3% | 2.6% | 3.9%
COc1cccc(CN2CCC2(C)C(=O)Nc2cccc3cccnc23)c1OC (stereo not drawn) | -1.2 | 16.4µM* | 18.4µM* | u | u | x
COc1cc(NC(=S)NCCC(c2ccccc2)c2ccccc2)cc(OC)c1 | -7.8 | u | 18.4µM* | u | -27.8% | -6.0%
COc1cccc2c1C(=O)c1c(O)c3c(c(O)c1C2=O)CC(O)(C(=O)CO)CC3OC1CC(N(C)C)C(O)C(C)O1 (stereo not drawn) | -100.1* | 0.0146µM* | 0.146µM* | 0.411µM* | u | -10.0%
OC[C@@H]1CN(Cc2ccc3c(c2)OCO3)C[C@H](n2cnc3c(N4CCOCC4)ncnc32)O1 | 3.3 | -14.9% | -7.1% | 14.8% | 5.7% | x
O=C(NCCCN1CCOCC1)c1[nH]c(C(F)(F)F)nc1-c1ccccc1 | 30.8 | -4.7% | 5.0% | 26.2% | 25.2% | x
CCc1cccc(NS(=O)(=O)c2csc(C(N)=O)c2)c1 | 26.5 | -22.7% | 14.6µM* | -10.3% | -20.1% | -2.7%

Source: PubChem BioAssay
